Test results reported in the supplement of paper PMC6555819.

Key:
Assay in all cases: PBM binding z-score (relative to random genomic background probes); higher = stronger binding; sequences stand for … in GC…GCGATTGACAGCGTAGAATGAAGG
[1] = test system: RARb homodimer (NR concentration 270 nM)
Summary of the method: (§1)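 Binding z-scores take random background probes as their reference. They come from custom Agilent 4×180K protein-binding microarrays incubated 1 h with ligand-free nuclear receptor dimers, with antibodies against each partner (one per run) detecting binding. Scanned fluorescence was regression-normalized.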

[2] = test system: RARg:RXRa (NR concentration 270 nM, RXRa partner concentration 90 nM)
Summary of the method: as §1

[3] = test system: RARg homodimer (NR concentration 270 nM)
Summary of the method: as §1

[4] = test system: RXRa DBDmut IVT, anti-RXR (DBD mutation: RXRa K156A/R161A, NR concentration 90 nM)
Summary of the method: as §1

[5] = test system: RXRa homodimer (NR concentration 180 nM)
Summary of the method: as §1

[6] = test system: THRa:RXRa (NR concentration 90 nM, RXRa partner concentration 90 nM)
Summary of the method: as §1

[7] = test system: THRa homodimer (NR concentration 90 nM)
Summary of the method: as §1

[8] = test system: VDR homodimer (NR concentration 270 nM)
Summary of the method: as §1

| Sequence | PBM binding z-score [1] | PBM binding z-score [2] | PBM binding z-score [3] | PBM binding z-score [4] | PBM binding z-score [5] | PBM binding z-score [6] | PBM binding z-score [7] | PBM binding z-score [8] |
| --- | --- | --- | --- | --- | --- | --- | --- | --- |
| ACTTACGGGTCAACGAGGCTATAGCACGCGTATA | 3.07 | 5.01 | 4.51 | 2.15 | 5.06 | 3.35 | 0.239 | 1.55 |
| TCTTGTAGATCAATAGAGGTGAAGAAAGTGCGCT | 0.962 | 0.365 | 0.434 | 0.561 | 0.577 | 2.59 | -0.132 | -0.534 |
| CGTCCAAGGTCAATGCTAGGTCAGTAAAAGCATT | 4.89 | 7.54 | 6.94 | 3.31 | 5.24 | 4.28 | 2.63 | 2.92 |
| AGAACGAGGGCAATGAATTGATAGCACGGGTGGC | 0.905 | 1.08 | 1.27 | 1.34 | 0.98 | 0.765 | -0.323 | 0.621 |
| CCTGCTAGGTCATGGCCAGCTAATCTACAGTATG | 3.06 | 3.9 | 4.02 | 1.3 | 2.92 | 3.02 | 0.915 | 0.188 |
| ATATGTAGGTTAGCTTGGGTCATTCAGACTAGGC | 2.7 | 2.07 | 1.67 | 0.678 | 1.89 | 4.29 | 1.36 | 1.36 |
| CCGACTGAGGCATAAGGTTACCATAAGCCAGCCC | 1.13 | 0.506 | 0.395 | 0.281 | 0.885 | 2.07 | 1.53 | 0.195 |
| ACAGACAGGTGCGTGAAGGTAACTCAGCTGGACG | -0.567 | -0.319 | -0.0259 | -0.249 | -0.0792 | -0.227 | -0.945 | -0.569 |
| TAGCCTAGCTCATTGGGCCAGTATAGTACGCATC | -0.698 | -0.5 | -0.328 | -0.683 | -0.449 | -0.611 | -0.587 | -0.87 |
| ATATGTGGGTTACATCCGGGTCATTCAGGCTATG | 2.79 | 3.53 | 1.94 | 1.08 | 3.17 | 3.75 | 3.01 | 3.65 |
| TATACAGGGTCAAAGGCCAGGGTACGAATGTCGA | 3.71 | 5.77 | 5.14 | 2.73 | 7.42 | 3.73 | 1.2 | 3.31 |
| TATACAGGGTCAAGGGCCAGAGTACGAATGTCGA | 3.62 | 5.65 | 5.33 | 2.14 | 6.23 | 3.68 | 1.08 | 2.13 |
| CCGACTGGGGCATAAGGTTACCGTAAGCCAGCCC | 1.83 | 2.05 | 1.06 | -0.367 | 1.34 | 2.26 | 1.13 | -0.402 |
| CCGAGTGGGGCAAGGTTACCATAACGCACAGCCA | 1.3 | 1.07 | 1.2 | -0.421 | 1.3 | 1.53 | 0.265 | 0.121 |
| TCTAGTAGATCAAAGGTTAAGAAAGCCGAAGCCT | 1.26 | 1.37 | 0.721 | 0.713 | 3.04 | 1.19 | -0.728 | -0.063 |
| CTACCAAGGTGAACAAGGTCGTTAATTACTATTC | 2.04 | 1.86 | 1.55 | 1.48 | 1.91 | 3.19 | 1.99 | 2.64 |
| CCTGCTAGGTCAATGGCCAGCTAAAGCAGCTCGC | 2.64 | 3.43 | 3.65 | 1.05 | 1.79 | 1.98 | 0.178 | -0.525 |
| AGAACGAGGGCAATGAGTTGAAAGCACGGGTGGC | 1.14 | 1.26 | 1.51 | 2.17 | 1.07 | 1.22 | -0.343 | 3 |
| CCTACTGGGCCACGAGAGGTCATTGATTCAGTGA | 3.75 | 3.95 | 3.64 | 0.702 | 4.15 | 4 | 1.33 | 3.47 |
| TGTAGTTGGTCACGGAGGTCACACACGACGGGTA | 4.39 | 4.74 | 4.47 | -0.214 | 4.76 | 3.6 | 2.44 | 2.45 |
| ATCACTAGGTAAGACTCAGTTCAGTGAAGAACGC | 0.405 | 0.282 | 0.333 | 0.204 | -0.0584 | 0.526 | 0.536 | 1.28 |
| ACAGACAGGTGAGTAAAGGTAACTCAGCTGGACG | 0.365 | 0.666 | 0.622 | -0.605 | 0.915 | 1.67 | -0.828 | -0.485 |
| ACTAGTTGGTCAGCTGAGGTCACAGACAATTCGG | 4.19 | 4.16 | 3.84 | 1.15 | 4.37 | 4.99 | 5.44 | 2.9 |
| GATACAGGGTCAGCTAGCGGCCAGAGTATGGAAA | 2.95 | 6.02 | 4.62 | 1.31 | 4.36 | 2.56 | -0.0331 | 0.352 |
| CGTCAAAGTTCTACTAAGGTAACGTAAAGCACGC | 0.428 | 0.172 | 0.53 | 0.53 | 0.138 | 3.7 | 1.49 | 0.165 |
| TCTAGCAGGCCAGAGGGTCGCTCAAGAGGTACGG | 0.452 | 0.125 | 0.0431 | -0.342 | 0.375 | -0.276 | -1.24 | -0.526 |
| TTACCAAGGTGAAAGGTAGTTGATGCACGCCTTG | 0.674 | 1.1 | 0.73 | 0.0303 | 1.67 | 1.73 | 0.341 | -0.225 |
| ACTAGTAGTTGAGACGAGGGCAACCGATAGGTTG | 1.26 | 0.496 | 0.837 | -0.186 | 0.422 | 2.71 | -0.0205 | 0.686 |
